In the library only some 7.1% were active in any assay of this set; here they are far more common.
MCF10A rerep – DNA re-replication induction in MCF 10a cells; Potency, µM (titrated, usually from 46.1 µM), hits mostly activators; actives 2.9% (n = 350,000); MCF 10A DNA re-replication, Hoechst nuclear intensity, 48 h; also: nearly all actives have a fitted effect of over 50% in size
IL1B secr inh – inflammasome signaling inhibition, IL-1 beta readout; THP-1 LPS/ATP IL-1B secretion, AlphaLISA, 16 h; stronger effect = lower value; activity change, % at 57.5 µM; actives 4.7% (n = 360,000); AID 743279; in the data active = activity change below about -50%; inconclusive = mostly about -30% to -49%
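THP-1 cells pretreated 1 hr with compounds (up to 57.5 uM final), then stimulated with LPS (250 ng/mL final) plus ATP (1.25 mM final); secreted IL-1B measured by AlphaLISA after 16 hr, decreased signal indicating inhibition.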
S2 tox – viability counter-screen for ATXN expression inhibitors | S2 cells (HEK-293 line with an ATXN2-luciferase reporter) viability, CellTiter-Fluor protease fluorescence, 24 h | Potency, µM (highest dose often 56.7 µM), hits mostly cytotoxic | actives 0.49% (n = 400,000); also: nearly all actives have a fitted effect of over 40% in size
SW480 rereplic – inducers of DNA re-replication in SW480 colon cancer cells; actives 1.8% (n = 340,000); SW480 DNA re-replication, Hoechst DNA content imaging, 48 h; Potency, µM (highest dose often 46.1 µM), actives largely listed as activators; also: nearly all actives have a fitted effect of over 55% in size
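Treated cells incubate 48 hr (37 C, 5% CO2), are stained 40 min with Hoechst, and nuclear fluorescence is enumerated; a rise in nuclei with high DNA signal marks re-replication.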
PINK1 modulator – PINK1 expression modulation; PINK1 immunofluorescence, high-content cytometry, 24 h; actives 0.2% (n = 410,000); Potency, µM (titrated, usually from 76.6 µM), hits mostly activators; AID 624263; active = well fitted activation curve with a large enough effect; inconclusive = small, poorly fitted or top-dose-only effect; cell line not stated here; also: nearly all actives have a fitted effect of over 65% in size
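Compound titrations (5 concentrations, 24 h) on a stable cell line; DMSO and CCCP controls. Endpoint: fixed-cell PINK1 immunofluorescence with mitochondrial, cell and nuclear markers, scanned by microplate cytometer.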
ATXN2 expr inh – ATXN2 expression inhibition; HEK-293 ATXN2-luciferase reporter, luminescence, 24 h; Potency, µM (doses to about 57 µM), hits mostly inhibitors; actives 0.72% (n = 360,000); AID 1745845; also: nearly all actives have a fitted effect of over 55% in size
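qHTS (up to 57 uM final) was run with 24 h compound exposure of reporter cells at 37 °C. Each well was multiplexed: SteadyGlo luminescence measured ATXN2-luciferase expression after a fluorogenic Gly-Phe-AFC viability readout (25 uM final).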
Large screens that a line does not name were inactive; ! = a repeat was not active. Unless noted, calls follow the shape of the dose curve; as a rule, active = well fitted curve in the direction sought with a large enough effect; inconclusive = small, poorly fitted or top-dose-only effect, or another doubt; inactive = no such curve, though single readings can be large; an effect the other way counts as inactive or inconclusive.

N=c1oc2ccccc2cc1C(=O)Nc1ccccc1	none
CCOC(=O)C1=C(COC(=O)CCOc2ccc(OC)cc2)NC(=O)NC1C (centres undefined)	S2 tox inconclusive (no result: ATXN2 expr inh)
Cc1noc(Cn2c(=O)c3ccccc3n(CC(=O)Nc3ccc(C(C)C)cc3)c2=O)n1	none (no result: MCF10A rerep, IL1B secr inh, S2 tox, SW480 rereplic, ATXN2 expr inh)
CCN1C[C@@H]2[C@@H]3C(=O)N(Cc4ccccc4)C(=O)[C@@H]3[C@](Cc3ccccc3)(C1=O)N2C(=O)c1ccc(C)cc1	none
CCOc1ccccc1Nc1sc(C(=O)c2ccccc2)c(N)c1C(=O)Nc1ccc(F)cc1	none (no result: MCF10A rerep, IL1B secr inh, SW480 rereplic)
Cc1nc(-c2ccccc2)sc1-c1ccc(SCC(=O)Nc2ccccc2)nn1	none (no result: MCF10A rerep, IL1B secr inh, S2 tox, SW480 rereplic, ATXN2 expr inh)
CC(C)(C)OC(=O)NCCc1nnc(S(=O)(=O)Cc2ccc(Cl)cc2Cl)o1	MCF10A rerep 7.31µM, IL1B secr inh -117.8, SW480 rereplic inconclusive, ATXN2 expr inh inconclusive (no result: S2 tox)
Cc1cccc(Cn2cc3c(=O)n(CC(=O)Nc4ccc(C)c(F)c4)nc-3c3cc(F)ccc32)c1	none (no result: MCF10A rerep, IL1B secr inh, SW480 rereplic)
COc1cccc(CN2CCC3(CCC(CNC(=O)c4cc(C)nn4C)O3)CC2)c1OC (centres undefined)	none (no result: MCF10A rerep, IL1B secr inh, SW480 rereplic, ATXN2 expr inh)
Cc1ccc(NC(=S)Nc2ccc(Cl)c(Cl)c2)c(OC(F)F)c1	MCF10A rerep inconclusive, IL1B secr inh inconclusive, S2 tox inconclusive, PINK1 modulator inconclusive, ATXN2 expr inh inconclusive
CCOC(=O)C(C)Oc1cccc2c(=O)n(CC(=O)Nc3ccc(OC)cc3)ccc12 (centres undefined)	IL1B secr inh -54.6 (no result: MCF10A rerep, SW480 rereplic)
CC(=O)Nc1cc(-c2cccc(C(=O)NCCN(C)C)c2)cn2c(-c3cccc(C(F)(F)F)c3)cnc12	S2 tox 31.6µM (no result: MCF10A rerep, SW480 rereplic)
CC(C)NC(=S)N=Nc1c(O)[nH]c2ccc(C(C)C)cc12	S2 tox 3.5µM (no result: ATXN2 expr inh)
CCC1(C)CC2(CCCN(CCC(O)(c3ccccc3)c3ccccc3)C2)CCO1 (centres undefined)	IL1B secr inh inconclusive, PINK1 modulator 44.7µM
Cc1cccc(OCC(=O)N2CCC(c3nc4ccccc4o3)CC2)c1C	none (no result: MCF10A rerep, IL1B secr inh, S2 tox, SW480 rereplic, ATXN2 expr inh)
CCc1ccc(NC(=O)CC2C(=O)OCCN2CC)cc1 (centres undefined)	none (no result: MCF10A rerep, IL1B secr inh, SW480 rereplic)
Cc1ccc(Nc2c3c(nc4nncn24)CCC3)c(C)c1	none (no result: MCF10A rerep, IL1B secr inh, S2 tox, SW480 rereplic, ATXN2 expr inh)
Cc1cc(C)n(-c2ccc(C(=O)Nc3ccc(S(=O)(=O)NCc4ccco4)cc3)cc2)n1	IL1B secr inh -53.8
Cc1ccc(-c2nnc(-c3ccc4ccccc4c3)o2)cc1	MCF10A rerep 6.5µM, S2 tox inconclusive, SW480 rereplic inconclusive
CCOC(=O)C1=C(C)N=c2s/c(=C\c3ccc(OCC(=O)O)cc3)c(=O)n2C1c1ccc(Cl)cc1 (centres undefined)	MCF10A rerep 18.4µM
Cn1cc(CN(CCCN2CCOCC2)C(=S)Nc2cccc(Cl)c2)c2ccccc21	MCF10A rerep 23µM, SW480 rereplic 16µM, ATXN2 expr inh inconclusive
COc1ccc(NC(=O)CC2C(=O)N(c3cccc(OC)c3)C(=O)N2CCC2=CCCCC2)cc1 (centres undefined)	S2 tox inconclusive (no result: MCF10A rerep, IL1B secr inh, SW480 rereplic)
Cc1ccc(NC(=O)Cn2nc(-c3ccccc3)nc(Cc3ccc(Cl)cc3)c2=O)cc1	none (no result: MCF10A rerep, IL1B secr inh, S2 tox, SW480 rereplic, ATXN2 expr inh)
COc1ccc(CCNC(=O)Nc2ccc3nc([C@@H]4O[C@H](CO)[C@@H](O)[C@H](O)[C@H]4O)[nH]c3c2)cc1Br	none (no result: MCF10A rerep, SW480 rereplic)
COc1ccc(C(=O)C2CCCN(Cc3ccc(C#CCCO)cc3)C2)cc1F (centres undefined)	IL1B secr inh -53
O=C(CCl)Nc1c(C(=O)Nc2ccc3c(c2)OCCO3)oc2ccccc12	MCF10A rerep 7.3µM, IL1B secr inh -99, S2 tox inconclusive, SW480 rereplic inconclusive
CCOC(=O)c1cc2c(=O)n3ccccc3nc2n(CCOC)c1=NC(=O)C(C)(C)C	SW480 rereplic inconclusive (no result: S2 tox)
O=C(NCc1ccncc1)C1Cc2c(-c3ccccc3Oc3ccccc3)ccnc2O1 (centres undefined)	IL1B secr inh -59, S2 tox inconclusive (no result: MCF10A rerep, SW480 rereplic)
C#CC[N+](C)(C)C(C#Cc1ccccc1)CC=C (centres undefined)	MCF10A rerep inconclusive, IL1B secr inh -73
O=C1ON=C(c2ccccc2)/C1=C\c1ccco1	none
COc1cc(CN2CCCC(n3cc(C(=O)N4CCCCC4)nn3)C2)cc2c1OCO2 (centres undefined)	none (no result: MCF10A rerep, IL1B secr inh, SW480 rereplic, ATXN2 expr inh)
C=CCN1C(=O)C(O)(CC(=O)c2ccco2)c2cc(Br)ccc21 (centres undefined)	MCF10A rerep inconclusive, SW480 rereplic 13µM
CCOc1ccccc1N(CC(=O)N1CCc2ccccc2C1)S(=O)(=O)c1ccccc1	S2 tox inconclusive (no result: MCF10A rerep, IL1B secr inh, SW480 rereplic)
O=C(N/N=C/c1sc(N2CCOCC2)nc1-c1ccccc1)c1ccccc1O	MCF10A rerep inconclusive, SW480 rereplic inconclusive, PINK1 modulator inconclusive, ATXN2 expr inh inconclusive
O=C(CSc1nnc(-c2ccc(Cl)cc2)n1CC1CCCO1)NC1CCS(=O)(=O)C1 (centres undefined)	MCF10A rerep 1.2µM, SW480 rereplic inconclusive
COc1cc(CNCCc2c[nH]c3ccccc23)ccc1OCc1ccc(F)cc1	MCF10A rerep inconclusive, IL1B secr inh -103, SW480 rereplic inconclusive, ATXN2 expr inh inconclusive (no result: S2 tox)
COc1ccccc1NC(=O)CSc1nc2ccccc2c2nc(-c3ccccc3)nn12	S2 tox inconclusive (no result: MCF10A rerep, IL1B secr inh, SW480 rereplic)
COc1ccc(C(=O)/C=C/c2ccc(N3CCCCC3)c([N+](=O)[O-])c2)c(OC)c1	MCF10A rerep 12µM, IL1B secr inh inconclusive, S2 tox inconclusive, SW480 rereplic inconclusive, ATXN2 expr inh inconclusive
CCc1ccc(S(=O)(=O)/N=C2\C=C(NS(=O)(=O)c3ccccc3)C(=O)c3ccccc32)cc1	S2 tox inconclusive
Cc1cc(C(=O)CCl)c(C)n1-c1c(C)n(C)n(-c2ccccc2)c1=O	MCF10A rerep 5.17µM, IL1B secr inh -98.8, S2 tox inconclusive, SW480 rereplic 20.6µM
C#CCOc1ccc(Cl)cc1/C=C1/C(=O)ON=C1C	SW480 rereplic inconclusive
Cc1[nH]c2ccccc2c1SCC(=O)N1CCCCC1	MCF10A rerep 5.8µM (no result: S2 tox)
C=CCOC(=O)C1=C(C)NC(SC)=C(C#N)C1c1ccc(OCC)cc1 (centres undefined)	MCF10A rerep inconclusive, IL1B secr inh -75!, PINK1 modulator inconclusive
CC(CCc1ccc(O)cc1)N1CCOc2c(O)cc(-c3nc4ccccc4s3)cc2C1 (centres undefined)	S2 tox inconclusive (no result: MCF10A rerep, IL1B secr inh, SW480 rereplic, ATXN2 expr inh)
COC(=O)c1ccc(OCC(O)CNC2CCCC2)cc1 (centres undefined)	none
Cc1ccc(C(=O)OCC(=O)Nc2ccccc2)cc1NC(=O)c1ccco1	SW480 rereplic inconclusive
CCCc1[nH]n(-c2nc3ccccc3s2)c(=O)c1C=NCC(C)C	IL1B secr inh -58
COc1cc(OC)cc(C(=O)N2CCN(C(=O)c3ccc(-c4ccccc4)cc3)CC2)c1	IL1B secr inh -68.0
COc1ccc(-c2nc3ccc(C)cn3c2CC2CCCCC2)cc1OC	S2 tox inconclusive (no result: MCF10A rerep, SW480 rereplic)
CC1CCN(c2ccc(NC(=O)c3ccc([N+](=O)[O-])o3)cc2)CC1	MCF10A rerep 3.3µM, IL1B secr inh -109, S2 tox inconclusive, SW480 rereplic 9.2µM
CCCOC(=O)c1ccc2c(c1)C(=O)N(c1ccccc1)C2=O	MCF10A rerep inconclusive, SW480 rereplic 16.4µM
